PubChem BioAssay (Tox21)
Values joined by “and” are separate entries in the source; they are usually repeats but may differ in a detail not shown here. Equal values may be shown once. Results filed as inconclusive are left out. Active and inactive are the calls of the source. Unless noted, calls follow the shape of the dose curve; as a rule, active = well fitted curve in the direction sought with a large enough effect in the repeat runs; inconclusive = weak or mixed curves; inactive = no such curve, though single readings can be large; an effect the other way counts as inactive or inconclusive.

How the values were obtained:
[1] = biological target: Acetylcholinesterase (Homo sapiens) (UniProt P22303); test: Acetylcholinesterase (AChE) small molecule antagonists: colormetric cell-based qHTS assay (AID 1347395; calls by dose curve; also: nearly all actives have a fitted effect of over 30% in size; also: potency is read from the fitted curve at half-maximal effect)
Acetylcholinesterase (Homo sapiens), sequence (P22303 whole entry, looked up): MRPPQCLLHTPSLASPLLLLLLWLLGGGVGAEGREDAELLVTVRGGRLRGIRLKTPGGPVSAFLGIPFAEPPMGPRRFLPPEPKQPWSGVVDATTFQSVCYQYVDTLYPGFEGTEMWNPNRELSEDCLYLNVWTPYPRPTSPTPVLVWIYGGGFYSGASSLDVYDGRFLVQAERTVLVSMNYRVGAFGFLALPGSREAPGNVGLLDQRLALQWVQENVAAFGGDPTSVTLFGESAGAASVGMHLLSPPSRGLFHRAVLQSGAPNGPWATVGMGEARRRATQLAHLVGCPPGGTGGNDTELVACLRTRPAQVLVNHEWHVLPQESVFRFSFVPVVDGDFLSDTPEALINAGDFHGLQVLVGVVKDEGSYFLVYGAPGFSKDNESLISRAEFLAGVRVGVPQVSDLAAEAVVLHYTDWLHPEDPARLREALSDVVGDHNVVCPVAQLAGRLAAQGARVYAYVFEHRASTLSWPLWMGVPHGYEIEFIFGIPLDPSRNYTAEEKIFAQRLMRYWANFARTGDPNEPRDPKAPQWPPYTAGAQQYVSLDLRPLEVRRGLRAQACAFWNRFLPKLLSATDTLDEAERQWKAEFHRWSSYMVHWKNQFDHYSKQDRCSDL
Procedure, shortened: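 Colorimetric read-out: DTNB detects thiocholine released when cellular AChE in SH-SY5Y cells hydrolyses acetylthiocholine. Cells attached overnight, received compound for 30 min at 37 C, then substrate mix for 90 min at 37 C.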

[2] = biological target: Acetylcholinesterase (Homo sapiens) (UniProt P22303); test: Acetylcholinesterase (AChE) small molecule antagonists: fluorescence cell-based qHTS assay (AID 1347398; calls by dose curve; also: nearly all actives have a fitted effect of over 50% in size; also: potency is read from the fitted curve at half-maximal effect); conditions: Potency: AChE activity; outcome: AChE activity
Procedure, shortened: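 SH-SY5Y, 2,000 cells/well, attached overnight; cmpd 30 min 37 C; acetylthiocholine/Thiolite Green cocktail 40 min RT; fluorescence Ex/Em 490/520 nm.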

[3] = biological target: Acetylcholinesterase (Homo sapiens) (UniProt P22303); test: Acetylcholinesterase (AChE) small molecule antagonists: enzyme-based qHTS assay with human liver microsomes (AID 1347399; calls by dose curve; also: nearly all actives have a fitted effect of over 60% in size; also: potency is read from the fitted curve at half-maximal effect); conditions: Potency: qHTS inhibition; outcome: qHTS inhibition
Procedure, shortened: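 Recombinant human AChE (50 mU/mL in the enzyme mix) and human liver microsomes (0.25 mg/mL final) were preincubated with compound and NADPH (0.25 mg/mL final) for 30 min at 37 C. Acetylthiocholine/DTNB was then added; thiocholine was read colorimetrically after 10 min at room temperature.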

[4] = biological target: Cytochrome P450 2C19 (Homo sapiens) (UniProt P33261); test: Cytochrome P450 Family 2 Subfamily C Member 19 (CYP2C19) small molecule antagonists: luciferase reporter qHTS assay (AID 1671197); also: nearly all actives have a fitted effect of over 65% in size; also: potency is read from the fitted curve at half-maximal effect
Cytochrome P450 2C19 (Homo sapiens), sequence (P33261 whole entry, looked up): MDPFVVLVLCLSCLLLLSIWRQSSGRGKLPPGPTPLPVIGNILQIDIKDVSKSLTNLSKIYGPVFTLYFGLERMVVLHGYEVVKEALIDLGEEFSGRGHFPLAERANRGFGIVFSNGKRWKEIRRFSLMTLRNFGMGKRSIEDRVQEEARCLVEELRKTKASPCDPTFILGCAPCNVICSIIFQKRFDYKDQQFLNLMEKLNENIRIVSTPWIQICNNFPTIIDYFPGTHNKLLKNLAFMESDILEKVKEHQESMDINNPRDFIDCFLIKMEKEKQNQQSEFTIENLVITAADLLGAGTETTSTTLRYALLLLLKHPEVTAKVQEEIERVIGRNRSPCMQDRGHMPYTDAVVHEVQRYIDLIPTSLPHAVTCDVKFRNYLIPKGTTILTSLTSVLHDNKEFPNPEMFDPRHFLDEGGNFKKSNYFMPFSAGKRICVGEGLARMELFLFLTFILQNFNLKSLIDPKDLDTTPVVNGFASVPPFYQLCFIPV
Procedure, shortened: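 CYP2C19 P450-Glo, 1536-well qHTS. Cpd + enzyme/proluciferin substrate 10 min RT; + NADPH regen, 37C 1 h; stop with luciferin detection reagent, 20 min RT, luminescence (RLU). Pos ctrl ketoconazole.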

[5] = biological target: Cytochrome P450 2C9 (Homo sapiens) (UniProt P11712); test: Cytochrome P450 Family 2 Subfamily C Member 9 (CYP2C9) small molecule antagonists: luciferase reporter qHTS assay (AID 1671198); also: nearly all actives have a fitted effect of over 50% in size; also: potency is read from the fitted curve at half-maximal effect
Cytochrome P450 2C9 (Homo sapiens), sequence (P11712 whole entry, looked up): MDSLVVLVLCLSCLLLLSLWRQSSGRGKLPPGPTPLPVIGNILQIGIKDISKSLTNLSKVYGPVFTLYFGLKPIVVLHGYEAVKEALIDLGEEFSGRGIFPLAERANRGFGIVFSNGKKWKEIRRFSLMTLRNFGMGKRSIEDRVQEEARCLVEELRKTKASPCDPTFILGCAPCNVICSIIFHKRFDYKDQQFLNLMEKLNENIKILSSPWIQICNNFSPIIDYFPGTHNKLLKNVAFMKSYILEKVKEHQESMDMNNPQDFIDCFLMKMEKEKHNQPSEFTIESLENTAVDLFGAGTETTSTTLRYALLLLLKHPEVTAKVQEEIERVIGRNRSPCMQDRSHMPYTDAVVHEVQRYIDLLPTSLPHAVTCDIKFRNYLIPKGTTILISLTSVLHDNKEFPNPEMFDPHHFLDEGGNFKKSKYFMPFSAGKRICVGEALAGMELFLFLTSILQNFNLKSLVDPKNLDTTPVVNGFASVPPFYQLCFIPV
Procedure, shortened: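 P450-Glo proluciferin substrate with CYP2C9 enzyme; 10 min RT preincubation, then NADPH regeneration 1 h at 37C; luciferin detection reagent 20 min RT, luminescence in relative luminescence units.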

[6] = biological target: Cytochrome P450 1A2 (Homo sapiens) (UniProt P05177); test: Cytochrome P450 Family 1 Subfamily A Member 2 (CYP1A2) small molecule antagonists: luciferase reporter qHTS assay (AID 1671199); also: nearly all actives have a fitted effect of over 50% in size; also: potency is read from the fitted curve at half-maximal effect
Cytochrome P450 1A2 (Homo sapiens), sequence (P05177 whole entry, looked up): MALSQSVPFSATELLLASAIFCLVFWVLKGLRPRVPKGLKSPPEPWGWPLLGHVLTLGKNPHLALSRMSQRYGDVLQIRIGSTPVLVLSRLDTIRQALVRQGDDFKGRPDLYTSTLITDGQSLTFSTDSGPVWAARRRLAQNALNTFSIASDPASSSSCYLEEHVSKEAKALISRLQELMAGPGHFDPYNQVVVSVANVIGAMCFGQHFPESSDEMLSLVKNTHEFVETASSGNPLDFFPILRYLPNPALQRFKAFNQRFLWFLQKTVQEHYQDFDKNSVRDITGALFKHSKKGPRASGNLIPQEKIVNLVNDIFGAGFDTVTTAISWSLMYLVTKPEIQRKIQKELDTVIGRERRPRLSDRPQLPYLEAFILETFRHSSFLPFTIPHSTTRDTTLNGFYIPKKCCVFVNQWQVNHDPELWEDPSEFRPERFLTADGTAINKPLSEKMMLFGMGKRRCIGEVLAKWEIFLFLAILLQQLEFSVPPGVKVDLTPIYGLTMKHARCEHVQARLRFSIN
Procedure, shortened: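 Room-temperature CYP1A2 reaction with proluciferin substrate: compounds added from DMSO, 10 min preincubation, NADPH regeneration for 1 h. Luciferin detection reagent then added; luminescence recorded as RLU.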

[7] = biological target: Voltage-gated inwardly rectifying potassium channel KCNH2 (Homo sapiens) (UniProt Q12809); test: Human Ether-a-go-go-Related Gene (hERG) channel small molecule antagonists: fluorescence cell-based qHTS assay (AID 1671200);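 also: hERG-expressing U2OS cells given a thallium stimulus after FluxOR II dye loading; series mostly up to about 77 µM; nearly all actives have a fitted effect of over 50% in size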
Voltage-gated inwardly rectifying potassium channel KCNH2 (Homo sapiens), sequence (Q12809 whole entry, looked up): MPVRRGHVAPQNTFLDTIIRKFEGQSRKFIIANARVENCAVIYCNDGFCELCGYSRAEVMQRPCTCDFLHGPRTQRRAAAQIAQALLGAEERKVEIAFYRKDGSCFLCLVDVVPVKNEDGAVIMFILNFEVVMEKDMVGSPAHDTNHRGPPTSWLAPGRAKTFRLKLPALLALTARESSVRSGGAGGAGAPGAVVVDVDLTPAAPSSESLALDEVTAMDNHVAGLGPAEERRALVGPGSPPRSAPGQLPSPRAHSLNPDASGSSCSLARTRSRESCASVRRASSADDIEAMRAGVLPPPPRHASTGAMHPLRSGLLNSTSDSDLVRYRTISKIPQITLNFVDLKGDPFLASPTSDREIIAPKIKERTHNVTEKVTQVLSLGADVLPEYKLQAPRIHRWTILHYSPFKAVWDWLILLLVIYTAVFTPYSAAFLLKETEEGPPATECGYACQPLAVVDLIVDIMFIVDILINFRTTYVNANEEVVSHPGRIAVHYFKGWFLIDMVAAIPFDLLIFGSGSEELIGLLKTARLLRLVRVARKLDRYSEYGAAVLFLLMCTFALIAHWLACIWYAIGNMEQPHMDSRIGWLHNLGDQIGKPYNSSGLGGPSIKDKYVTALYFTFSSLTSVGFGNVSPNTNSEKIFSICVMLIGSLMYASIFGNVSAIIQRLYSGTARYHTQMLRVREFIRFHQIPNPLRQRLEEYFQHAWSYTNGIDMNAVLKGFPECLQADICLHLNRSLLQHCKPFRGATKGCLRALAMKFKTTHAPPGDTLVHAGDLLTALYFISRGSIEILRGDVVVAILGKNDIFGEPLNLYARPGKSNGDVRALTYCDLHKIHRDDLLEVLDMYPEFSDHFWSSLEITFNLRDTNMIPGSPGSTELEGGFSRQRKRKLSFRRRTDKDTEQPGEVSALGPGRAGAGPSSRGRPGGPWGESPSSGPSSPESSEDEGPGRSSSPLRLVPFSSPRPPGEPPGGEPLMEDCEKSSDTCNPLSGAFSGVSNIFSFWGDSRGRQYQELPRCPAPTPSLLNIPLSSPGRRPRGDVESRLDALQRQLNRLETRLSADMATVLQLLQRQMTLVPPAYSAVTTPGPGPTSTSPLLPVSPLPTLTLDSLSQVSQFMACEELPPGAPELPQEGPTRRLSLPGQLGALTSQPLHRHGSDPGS
Procedure, shortened: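 Channel function was assessed by thallium flux. Cells seeded the previous day and kept at 37 C took up FluxOR II dye over 1 h in the dark at room temperature, then sat another 10 min before stimulation.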

[8] = biological target: Cytochrome P450 3A4 (Homo sapiens) (UniProt P08684); test: Cytochrome P450 Family 3 Subfamily A Member 4 (CYP3A4) small molecule antagonists: luciferase reporter qHTS assay (AID 1671201); also: nearly all actives have a fitted effect of over 50% in size; also: potency is read from the fitted curve at half-maximal effect
Cytochrome P450 3A4 (Homo sapiens), sequence (P08684 whole entry, looked up): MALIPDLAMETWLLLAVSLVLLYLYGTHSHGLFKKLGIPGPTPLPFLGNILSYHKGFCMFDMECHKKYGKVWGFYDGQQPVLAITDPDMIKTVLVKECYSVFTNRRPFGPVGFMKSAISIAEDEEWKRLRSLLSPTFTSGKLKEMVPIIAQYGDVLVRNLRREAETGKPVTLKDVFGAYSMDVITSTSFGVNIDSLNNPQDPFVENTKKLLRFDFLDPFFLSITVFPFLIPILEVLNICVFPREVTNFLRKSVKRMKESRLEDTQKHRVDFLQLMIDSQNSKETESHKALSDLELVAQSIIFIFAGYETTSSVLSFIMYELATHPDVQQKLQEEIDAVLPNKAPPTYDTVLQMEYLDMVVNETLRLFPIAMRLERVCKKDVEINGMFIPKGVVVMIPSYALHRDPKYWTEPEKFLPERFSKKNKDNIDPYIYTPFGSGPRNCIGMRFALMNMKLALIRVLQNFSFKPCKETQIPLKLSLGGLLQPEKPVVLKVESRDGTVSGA
Procedure, shortened: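 Compounds in DMSO were pin-transferred onto CYP3A4 enzyme-substrate mix and held 10 min at room temperature. NADPH regenerating solution started the reaction for 1 h; luciferin detection reagent stopped it, and luminescence was read after 20 min.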

[9] = biological target: Cytochrome P450 2D6 (Homo sapiens) (UniProt P10635); test: Cytochrome P450 Family 2 Subfamily D Member 6 (CYP2D6) small molecule antagonists: luciferase reporter qHTS assay (AID 1671196); also: nearly all actives have a fitted effect of over 50% in size; also: potency is read from the fitted curve at half-maximal effect
Cytochrome P450 2D6 (Homo sapiens), sequence (P10635 whole entry, looked up): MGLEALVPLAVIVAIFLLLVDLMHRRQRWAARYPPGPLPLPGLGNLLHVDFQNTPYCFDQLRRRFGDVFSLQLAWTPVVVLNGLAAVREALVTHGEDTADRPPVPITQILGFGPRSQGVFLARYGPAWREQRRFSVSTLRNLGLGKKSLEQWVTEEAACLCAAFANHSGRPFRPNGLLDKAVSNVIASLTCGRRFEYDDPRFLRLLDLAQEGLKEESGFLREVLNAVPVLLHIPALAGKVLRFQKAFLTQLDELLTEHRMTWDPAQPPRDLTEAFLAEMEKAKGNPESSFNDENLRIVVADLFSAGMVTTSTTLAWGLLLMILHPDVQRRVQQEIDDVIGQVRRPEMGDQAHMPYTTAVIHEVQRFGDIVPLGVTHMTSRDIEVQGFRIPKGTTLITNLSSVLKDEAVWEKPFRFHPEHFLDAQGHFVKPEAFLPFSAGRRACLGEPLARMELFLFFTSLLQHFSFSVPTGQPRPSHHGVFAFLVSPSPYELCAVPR
Procedure, shortened: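 Room-temperature luminescent CYP2D6 activity assay: compound preincubated 10 min with enzyme–substrate mix, NADPH-initiated reaction 1 h, detection reagent 20 min before reading.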

[10] = biological target: Acetylcholinesterase (Homo sapiens) (UniProt P22303); test: Acetylcholinesterase (AChE) small molecule antagonists: enzyme-based qHTS assay (AID 1347397; calls by dose curve; also: nearly all actives have a fitted effect of over 55% in size); conditions: Potency: AChE enzyme activity inhibition; outcome: AChE enzyme activity inhibition
Procedure, shortened: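 Colorimetric DTNB read-out of thiocholine released from acetylthiocholine by recombinant human AChE (50 mU/mL as dispensed). Compounds were preincubated 30 min at RT before substrate/DTNB addition, with a 10 min RT reaction.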

Measured: Potency

N#CN
inactive: [1] | [2] | [3] | [4] | [5] | [6] | [7] | [8]

N[C@@H](Cc1ccc(Oc2cc(I)c(O)c(I)c2)c(I)c1)C(=O)O
active: [5] 11 µM
inactive: [1] | [2] | [3] | [4] | [6] | [7]

CNC(=O)O/N=C(/CSC)C(C)(C)C
inactive: [5] | [7] | [8]
active: [1] 1.59 µM | [2] 0.142 µM | [3] 11.2 µM | [4] 20 µM

CCCOC(=O)Cc1ccc(OCC(=O)N(CC)CC)c(OC)c1
inactive: [1] | [2] | [3] | [9] | [4] | [5] | [6] | [7]

CNC(=O)NC(O)C(Cl)(Cl)Cl (configuration not stated)
inactive: [1] | [2] | [9] | [4] | [5] | [6] | [7] | [8]

CC(C)(N)Cc1ccc(Cl)cc1
inactive: [1] | [2] | [3] | [4] | [5] | [7] | [8]
active: [9] 3.09 µM | [6] 24.5 µM

O=c1[nH]c2ccccc2o1
inactive: [1] | [2] | [3] | [5] | [7] | [8]

C/C(=N\NC(=O)Nc1cc(F)cc(F)c1)c1ncccc1C(=O)O
inactive: [1] | [2] | [3] | [9] | [7] | [8]
active: [5] 10 µM and 12.6 µM

C(COCC1CO1)OCC1CO1 (configuration not stated)
inactive: [1] | [10] | [4] | [5] | [6] | [7] | [8]

CS(=O)(=O)Cl
inactive: [1] | [2] | [3] | [4] | [5] | [7] | [8]

ClCCN1CCCC1
inactive: [1] | [2] | [3] | [9] | [5] | [6] | [7] | [8]

CCOC(=O)Nc1cccc(OC(=O)Nc2ccccc2)c1
active: [6] 12.6 µM
inactive: [1] | [10] | [3] | [7]

CC(C)(O)C(Cl)(Cl)Cl
inactive: [1] | [2] | [3] | [9] | [4] | [5] | [6] | [7] | [8]

Cc1cccc2sc3nncn3c12
inactive: [10] | [4] | [5] | [7]
active: [1] 39.9 µM | [9] 15.9 µM | [6] 31.7 µM | [8] 20 µM

CCC(C(N)=O)N1CCCC1=O (configuration not stated)
inactive: [1] | [2] | [3] | [4] | [5] | [6] | [7] | [8]

O=CCCl
inactive: [1] | [2] | [3] | [4] | [6] | [7] | [8]

O=C(O)C(Br)(Br)Br
active: [4] 31.7 µM
inactive: [1] | [2] | [3] | [9] | [5] | [7] | [8]

CC(C)(N)Cc1ccccc1Cl
active: [9] 4.36 µM
inactive: [1] | [10] | [4] | [5] | [7] | [8]

C#CC(C)(C)O
inactive: [1] | [2] | [3] | [9] | [4] | [5] | [7] | [8]

CC(C)C(C)(N)C#N (configuration not stated)
inactive: [1] | [2] | [3] | [5] | [6] | [7] | [8]

CCC1(CC)C(=O)C=CNC1=O
active: [6] 15.5 µM
inactive: [1] | [2] | [3] | [7] | [8]

OCC(Cl)CCl (configuration not stated)
inactive: [1] | [2] | [3] | [7] | [8]
active: [4] 70.1 µM | [6] 39.4 µM

Cn1c(CCCC(=O)O)nc2cc(N(CCCl)CCCl)ccc21
inactive: [1] | [3] | [9] | [4] | [5] | [6] | [7] | [8]

BrCCc1ccccc1
inactive: [1] | [4] | [5] | [6] | [7] | [8]

C=C1C[C@@H]2[C@H](CC[C@]3(C)C(=O)CC[C@@H]23)[C@@]2(C)C=CC(=O)C=C12
inactive: [1] | [3] | [6] | [7] | [8]
active: [4] 4.36 µM
